Assay outcomes (PubChem BioAssay)
An excerpt weighted towards active compounds, which were near 13% of everything screened.
JMJD2E inh = qHTS Assay for Inhibitors of Human Jumonji Domain Containing 2E (JMJD2E); Lysine-specific demethylase 4E (Homo sapiens), B2RXH2; JMJD2E catalytic domain, FDH-coupled NADH fluorescence (FDH is formaldehyde dehydrogenase); Potency, µM (highest dose often 57.1 µM), most hits filed as inhibitors; actives 1.6% (n = 230,000); AID 2147, 2009; active = well fitted inhibition curve with a large enough effect, not every such curve was filed as active; inconclusive = small, poorly fitted or top-dose-only effect, or another doubt; inactive = no such curve, though single readings can be large or run the other way; note: nearly all actives have a fitted effect of over 50% in size
Target sequence (B2RXH2 1-337 limits assumed): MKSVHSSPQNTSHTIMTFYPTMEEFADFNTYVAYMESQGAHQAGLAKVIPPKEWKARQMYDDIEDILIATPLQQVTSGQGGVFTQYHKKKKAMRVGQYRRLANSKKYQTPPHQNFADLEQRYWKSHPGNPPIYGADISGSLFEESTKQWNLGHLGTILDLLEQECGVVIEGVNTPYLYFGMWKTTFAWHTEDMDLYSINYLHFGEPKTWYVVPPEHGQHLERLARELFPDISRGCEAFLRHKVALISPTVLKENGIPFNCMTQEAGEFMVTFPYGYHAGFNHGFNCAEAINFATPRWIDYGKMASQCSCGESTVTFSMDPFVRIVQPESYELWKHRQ
ALDH1A1 inh = qHTS Assay for Inhibitors of Aldehyde Dehydrogenase 1 (ALDH1A1); Purified ALDH1A1, NADH fluorescence, propionaldehyde substrate; Aldehyde dehydrogenase 1A1 (Homo sapiens), P00352; actives 7.3% (n = 220,000); Potency, µM (highest dose often 75.3 µM), usual class: inhibitors; active = well fitted inhibition curve with a large enough effect, not every such curve was filed as active; inconclusive = small, poorly fitted or top-dose-only effect, or another doubt; inactive = no such curve, though single readings can be large or run the other way
Sfp PPTase inh = qHTS Assay for Inhibitors of Bacillus subtilis Sfp phosphopantetheinyl transferase (PPTase). 4'-phosphopantetheinyl transferase ffp (Bacillus subtilis), Q9F4F7. Biochemical Sfp PPTase activity, qHTS. Potency, µM, usual class: inhibitors. actives 3.5% (n = 310,000). AID 1490, 2009;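 note: the enzyme is Sfp with the accession as filed and its product quenches rhodamine fluorescence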
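With Hepes-Na pH 7.6 buffer containing 10 mM MgCl2, Sfp (15 nM) modified BHQ-2-YbbR (12.5 uM) using rhodamine-CoA (5 uM). Two reads 30 minutes apart at 525/598 nm yielded each well's rate.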
LMNA splice mod = qHTS Assay for Modulators of Lamin A Splicing; HeLa LMNA splicing GFP/RFP minigene ratio, 48 h; Potency, µM (highest dose often 46.1 µM), most hits filed as inhibitors; actives 0.01% (n = 200,000); AID 1487, 2009; active = well fitted inhibition curve with a large enough effect in the signal ratio, with a control signal flat, not every such curve was filed as active; inconclusive = small, poorly fitted or top-dose-only effect, or effect the other way, or a change in a side signal; the % refers to the signal ratio
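Read-out is the ratio of GFP to DsRed2 object intensity, acquired by 488 nm laser-scanning cytometry on HeLa lamin A-EGFP minigene reporter cells. Compound incubation 48 hrs at 37 °C in Opti-MEM with 2% FBS; DMSO 0.5% final.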
miR-21 act = qHTS Assay for Modulators of miRNAs and/orActivators of miR-21; HeLa miR-21 FLuc reporter, luciferase, 48 h; Potency, µM (doses to about 38.3 µM), usual class: activators; 340,000 tested, under 10 active; AID 2288, 2010;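 note: miR-21 action dims this reporter so a rising signal means less miR-21 action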
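Using DMEM plus 10% FBS, HeLa miR-21-FLuc cells are incubated with test compounds (final up to about 40uM) for 48 hours; firefly luciferase signal is then imaged following reagent-mediated lysis.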
G9a block = qHTS Assay for Inhibitors of Histone Lysine Methyltransferase G9a | actives 8.8% (n = 350,000) | Potency, µM (highest dose often 102 µM), most hits filed as inhibitors | Histone-lysine N-methyltransferase EHMT2 (Homo sapiens), Q96KQ7 | G9a H3K9 monomethylation, AlphaScreen, 2 h; note: nearly all actives have a fitted effect of over 75% in size
Target sequence (Q96KQ7 913-1193 limits assumed): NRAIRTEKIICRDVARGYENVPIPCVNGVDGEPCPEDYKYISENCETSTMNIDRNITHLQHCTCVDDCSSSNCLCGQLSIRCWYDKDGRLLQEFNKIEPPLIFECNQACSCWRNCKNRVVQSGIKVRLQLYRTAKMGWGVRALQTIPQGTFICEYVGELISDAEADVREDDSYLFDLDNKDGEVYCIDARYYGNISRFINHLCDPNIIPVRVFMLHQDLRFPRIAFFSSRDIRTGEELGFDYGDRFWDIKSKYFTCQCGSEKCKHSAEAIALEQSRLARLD
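G9a (20 nM) was preincubated 15 min with compound, then reacted 2 h at room temperature with 500 nM biotin-H3K9 peptide and 20 µM SAM. Monomethyl-H3K9 detected by AlphaScreen using anti-H3K9me1 antibody.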
Numbers stand for hits; [ ] = another dose, or the depositor's remark. Unless noted, calls come from the whole dose curve; as a rule, active = well fitted curve in the direction sought with a large enough effect; inconclusive = small, poorly fitted or top-dose-only effect, or another doubt; inactive = no such curve, though single readings can be large; an effect the other way counts as inactive or inconclusive.

Screening COc1cccc(C(=O)N2c3nc(-c4ccco4)nn3C3(CCCCC3)[C@@H]3CCCC[C@@H]32)c1 returned LMNA splice mod inconclusive, miR-21 act inconclusive and G9a block 18µM.
CCC(=Nc1ccc(N)cc1)C1=C(O)C(C(=O)OC)C(C)(C)CC1=O (configuration not stated) was read as JMJD2E inh 8.9µM, ALDH1A1 inh inactive, Sfp PPTase inh 45µM, LMNA splice mod inactive, miR-21 act inactive and G9a block 50µM.
`Cc1ccc(-n2nc(C(=O)Nc3ccc(Cl)cn3)c3c4ccccc4n(C)c3c2=O)cc1` gave miR-21 act inactive and G9a block inactive.
`CCOc1cc(/C=C2/NC(=S)NC2=O)ccc1OCc1ccc([N+](=O)[O-])cc1` gave JMJD2E inh inactive, ALDH1A1 inh inactive, Sfp PPTase inh inactive, LMNA splice mod inactive, miR-21 act inactive and G9a block inactive[12.7 µM].
Screening O=S(=O)(NC(=S)NC1CCCCC1)c1ccc(Cl)cc1 returned JMJD2E inh inactive, ALDH1A1 inh 25µM, Sfp PPTase inh inactive, miR-21 act inactive and G9a block inactive.
`O=C(NNc1nc2ccccc2s1)Nc1ccc(Cl)c(Cl)c1` gave JMJD2E inh inactive, Sfp PPTase inh 56µM, miR-21 act inactive and G9a block inconclusive.
`COc1ccc(-n2nc(-c3ccc(C)cc3)c3cnc4cc(F)c(F)cc4c32)cc1` gave miR-21 act inactive and G9a block inactive.
For C#CC[N+]1(CC#Cc2ccc(C#CC[N+]3(CC#C)CCOCC3)cc2)CCOCC1 the results were JMJD2E inh inactive, ALDH1A1 inh inconclusive, Sfp PPTase inh inactive, LMNA splice mod inactive, miR-21 act inactive and G9a block 8.9µM.
`CCOC(=O)c1c(NC(=O)c2cc(-c3ccc(O)cc3)on2)sc(C(C)=O)c1C` gave JMJD2E inh inactive, ALDH1A1 inh 22µM, Sfp PPTase inh inactive, LMNA splice mod inactive, miR-21 act inactive and G9a block 22µM.
For O=C(c1ccc2c(c1)OCO2)N1CCN(c2ccc(C(F)(F)F)cn2)CC1 the results were JMJD2E inh inactive, ALDH1A1 inh inconclusive, Sfp PPTase inh inactive, LMNA splice mod inconclusive, miR-21 act inactive and G9a block inactive.
Screening COc1cc(CNc2ccc(N3CCCC3)cc2)ccc1OCc1ccccc1F returned JMJD2E inh inactive, ALDH1A1 inh inactive, Sfp PPTase inh inactive, LMNA splice mod inactive, miR-21 act inactive and G9a block 10µM.
For C[C@@H]1O[C@H](O[C@@H]2[C@H](C)O[C@H](O[C@@H]3[C@H](C)O[C@H](O[C@H]4CC[C@]5(C)[C@@H](CC[C@@H]6[C@H]5C[C@@H](O)[C@]5(C)[C@@H](C7=CC(=O)OC7)CC[C@]65O)C4)C[C@@H]3O)C[C@@H]2O)C[C@H](O)[C@@H]1O the results were JMJD2E inh inactive, ALDH1A1 inh inactive, Sfp PPTase inh inactive, LMNA splice mod inconclusive and G9a block inactive[21.5 µM].
COC(=O)NC(c1cccc(F)c1)C(C(C)=O)C(=O)OC (configuration not stated) was read as ALDH1A1 inh inactive[13.5 µM] and Sfp PPTase inh inactive.
Screening O=C(Nc1ccc(C(=O)N2CCN(c3cccc(Cl)c3)CC2)cc1)c1nsc2ccccc12 returned LMNA splice mod inactive, miR-21 act inactive and G9a block inactive.
Screening CC(C)CC(=O)Nc1sc2c(c1C(=O)O)CCCCC2 returned JMJD2E inh inactive, ALDH1A1 inh inactive, Sfp PPTase inh inactive, LMNA splice mod inactive, miR-21 act inactive and G9a block 71µM.
For O=[N+]([O-])c1ccccc1-c1ccc(C(=S)N2CCCCC2)o1 the results were JMJD2E inh inactive, ALDH1A1 inh 22µM, Sfp PPTase inh 25µM, miR-21 act inactive and G9a block 20µM.
Screening Oc1ccccc1C=NCCN=Cc1ccccc1O returned JMJD2E inh inconclusive, Sfp PPTase inh inactive, miR-21 act inactive and G9a block inactive.
Cc1cccc(N2CCN(C(=S)c3ccc(-c4ccccc4[N+](=O)[O-])o3)CC2)c1 was read as JMJD2E inh inactive, ALDH1A1 inh inconclusive, Sfp PPTase inh inconclusive, LMNA splice mod inconclusive, miR-21 act inactive and G9a block 11µM.
For Cc1cc(C)nc(Nc2ccc(N3CCOCC3)cc2)n1 the results were JMJD2E inh inactive, ALDH1A1 inh inactive, Sfp PPTase inh inactive, LMNA splice mod inactive, miR-21 act inactive and G9a block 50µM.
`COc1ccc(C)cc1NC(=O)c1cccc(C(=O)Nc2cc(C)ccc2OC)n1` gave Sfp PPTase inh inconclusive, miR-21 act inactive and G9a block inactive.
For CCn1cc(C(=O)N2CCN(c3ccc(OC)cc3)CC2)c(=O)c2cc(S(=O)(=O)N3CCCCC3)ccc21 the results were JMJD2E inh inactive, ALDH1A1 inh 11µM, Sfp PPTase inh inactive, LMNA splice mod inconclusive, miR-21 act inactive and G9a block 50µM.
For COc1ccc(S(=O)(=O)N(Cc2ccccc2)c2ccccc2C(=O)Nc2ccccc2C(=O)NCc2ccco2)cc1 the results were JMJD2E inh inconclusive, ALDH1A1 inh inconclusive, Sfp PPTase inh inactive, LMNA splice mod inactive, miR-21 act inactive and G9a block inactive.
CC(C)(C)c1cc(=O)n2[nH]c(N)nc2n1 was read as JMJD2E inh inactive, ALDH1A1 inh inactive, Sfp PPTase inh inconclusive, LMNA splice mod inactive and miR-21 act inactive.
Screening CN(C)c1ccc(C2C3CCCc4ccccc4C3=NN2C)cc1 (configuration not stated) returned JMJD2E inh inconclusive, ALDH1A1 inh inconclusive, Sfp PPTase inh inactive, LMNA splice mod inactive, miR-21 act inactive and G9a block 10µM.
CCSc1nc2ccccc2n1S(=O)(=O)c1ccccc1 was read as JMJD2E inh inactive, ALDH1A1 inh inactive, Sfp PPTase inh inactive, LMNA splice mod inactive, miR-21 act inactive and G9a block 50µM.
`CCC(=O)c1cc(-c2nc3ccccc3n2C)n(C)c1` gave JMJD2E inh inactive, ALDH1A1 inh inactive, Sfp PPTase inh inactive, LMNA splice mod inactive, miR-21 act inactive and G9a block inactive.
Screening Cc1nn(-c2ccccc2Cl)c(Cl)c1/C=N/Nc1cccc(C(=O)O)c1 returned JMJD2E inh inconclusive, ALDH1A1 inh inconclusive, Sfp PPTase inh inactive, LMNA splice mod inactive, miR-21 act inactive and G9a block 8.9µM.
CN(C(=O)CSc1ccccc1C(=O)O)C1CCCCC1 was read as JMJD2E inh inactive, ALDH1A1 inh 3.2µM, Sfp PPTase inh inactive, LMNA splice mod inactive, miR-21 act inactive and G9a block inactive.
CCN(CC)S(=O)(=O)c1ccc(N2CCOCC2)c(NC(=O)CCC2CCCCC2)c1 was read as JMJD2E inh inactive, ALDH1A1 inh 1.58µM, Sfp PPTase inh inconclusive, LMNA splice mod inactive, miR-21 act inactive and G9a block inactive.
`Cc1cc(Cc2ccc(N)c(C)c2)ccc1N` gave JMJD2E inh inactive, Sfp PPTase inh inactive, miR-21 act inactive and G9a block inconclusive.
